The sample as a whole holds a higher share of hits than the screen did.
Choline anaer gr – growth inhibitors of anaerobic choline-fed gram-negatives, minimal medium, absorbance; actives 0.2% (n = 55,000); Gram-negative bacterium anaerobic choline minimal medium; active compounds read low; calls only; call rule not given here
Calls only; . = inactive; + = active, no number; ! = a repeat was not active.

SMILES	Choline anaer gr
Cn1c(=O)c(-c2noc(C(=O)NCC3CCCO3)n2)nn(-c2ccc(F)cc2)c1=O (stereo not drawn)	.
Cc1ccc(-c2noc3ncnc(N4CCOCC4)c23)cc1	.
CC(C)CCNC(=O)CSc1nc(-c2ccccc2)no1	.
Cc1[nH]c(C)c(S(=O)(=O)N2CCC(C(=O)N3CCc4ccccc43)CC2)c1C(=O)N1CCCC1	+
Cn1c(=O)n(C)c2cc(N3CCCC3)c(NC(=O)Nc3ccc4c(c3)OCCO4)cc21	+
COc1ccccc1NC(=O)NCc1ccnc(N2CCCCC2)c1	+
CCn1c(CN(c2ccc(F)cc2)S(C)(=O)=O)nnc1SCC(=O)c1ccc(Cl)cc1	.
Cc1nc2scc(C)n2c(=O)c1NC(=O)Cc1ccc(Cl)cc1	+
Cc1ccc(-c2noc3ncnc(N4CCC(C(=O)N(C)c5cc(C)ccc5C)CC4)c23)cc1	.
CCc1onc(C)c1C1CCCN1C(=O)Cn1nc(C(F)(F)F)c2c1CCCC2 (stereo not drawn)	.
CN(C)c1cccc(-c2nn3c(CSc4ccccc4)nnc3s2)c1	.
CCCCN(C)c1ccc(NC(=O)C2CC2)c(C(=O)O)c1	.
Cc1cc(C)cc(NC(=O)Nc2cc3c(cc2N2CCCC2)n(C)c(=O)n3C)c1	.
CCC(=O)N1CCCN(S(=O)(=O)CC)CC1	.
Cc1noc(C(=O)N2CCCCC2C)c1Cl (stereo not drawn)	.
Cc1nc2scc(C)n2c(=O)c1NC(=O)C(C)C	.
Cc1[nH]c(C)c(S(=O)(=O)N2CCc3ccccc3C2)c1C(=O)N1CCCC1	.
Cc1nn(C)c(C)c1S(=O)(=O)N1CCN(C(=O)C2CCC2)CC1	.
CC(C)N1CCc2c(sc(NC(=O)C3CC3)c2-c2nc3ccccc3s2)C1	+
COc1ccc(-c2nn3c(CSc4ccccc4)nnc3s2)cc1	.
O=C(NCc1ccnc(N2CCCCC2)c1)Nc1ccc(F)c(Cl)c1	+
O=C(Nc1ccc2c(c1)OCO2)Nc1cc(NC(=O)c2ccccc2)ccc1N1CCCC1	.
Cn1c(-c2nnc(SCC(=O)Nc3ccc4c(c3)OCO4)o2)cc2ccccc21	.
O=c1c(S(=O)(=O)N2CCCC2)cccn1Cc1ccc(F)cc1Cl	.
O=C(CSc1nc2ccccc2nc1Cc1ccccc1)NCC1CCCO1 (stereo not drawn)	.
SMILES	Choline anaer gr
OCC1O[C@H]([S-])[C@@H](O)C(O)[C@@H]1O.[Au+] (stereo partly drawn)	+
O=C(CSc1nnc(-c2cc3ccccc3[nH]2)o1)Nc1ccc2c(c1)OCO2	.
c1ccc(SCc2nnc3sc(-c4cccnc4)nn23)cc1	+
Cc1noc2ncnc(NC(C)C)c12	.
CCC(Sc1nc2ncccc2[nH]1)C(=O)Nc1ccc(Br)cc1 (stereo not drawn)	.
CCCCC/C=C\C/C=C\CCCCCCCC(N)=O	.
NC[C@@H]1O[C@H](c2ccccc2)Cc2c1ccc(O)c2O	.
CCCCN(C)c1ccc(NS(=O)(=O)c2ccc(Br)cc2)c(C(=O)O)c1	.
Cc1ccc(Cl)cc1NS(=O)(=O)c1cc(-c2nc(C(C)(C)C)cs2)cs1	.
COc1cc(Cl)c(NS(=O)(=O)c2cc(-c3cc(C)no3)cs2)c(OC)c1	.
CCn1c(CN(c2ccc(F)cc2)S(C)(=O)=O)nnc1SCC(=O)Nc1ccc(F)cc1F	+
COc1ccccc1CNC(=O)c1ccc(N2CCCC2)c(NC(=O)Nc2ccccc2Cl)c1	.
O=S(=O)(c1ccc(F)cc1)N1CCN=C1N1CCN(c2ccc(F)cc2)CC1	.
CCn1c(=O)c(N2CCC(C(=O)NCc3ccccc3OC)CC2)nc2cccnc21	.
CC1(C)C2CCC1(CS(=O)(=O)O)C(=O)/C2=C\c1ccc(/C=C2\C(=O)C3(CS(=O)(=O)O)CCC2C3(C)C)cc1	.
CC/C=C\C/C=C\C/C=C\C/C=C\C/C=C\CCCC(=O)O	+
COc1ccc(NC(=O)C2CCCN(c3ncnc4c3oc3ccccc34)C2)cc1OC (stereo not drawn)	.
Cc1cc2c(cc1S(=O)(=O)N1CCCC(C(=O)N3CCCC3)C1)OC(C)C(=O)N2 (stereo not drawn)	.
CCN(C(=O)c1c(C)oc2ncnc(N3CCCCC3)c12)c1cc(C)ccc1C	+
OCC1O[C@H](O)C(Cl)C(O)C1O (stereo partly drawn)	.
O=C(C1CCN(S(=O)(=O)Cc2ccc(Cl)cc2)CC1)N1CCOCC1	.
O=C(CN1C(=O)CSc2cccn2-c2ccccc21)N1CCN(c2ccccn2)CC1	.
CNCc1ccc(-c2cc(Cl)cc(Cl)c2)o1	.
CCCC(=O)N1CCCC1C(=O)N1CCCCC1C (stereo not drawn)	+
Cc1noc2ncn(Cc3ccccc3)c(=O)c12	.
SMILES	Choline anaer gr
c1ccc(N2CCN(c3ncnc4c3CCC4)CC2)nc1	.
CN1CCN(c2ccc(NC(=O)c3ccccc3Cl)c(C(=O)O)c2)CC1	.
CN1CCc2c(sc(NC(=O)C3CC3)c2-c2nc3ccccc3s2)C1	.
Cc1nnc(-c2coc(S(=O)(=O)N3CCN(C(C)C)CC3)c2)o1	.
Cc1nc(CCNC(=O)[C@H]2CCCN2C(=O)c2cccc(Cl)c2)cs1	.
CN1CCCN(c2ncnc3c2CCC3)CC1	.
O=C(Nc1ccc(N2CCC(Cc3ccccc3)CC2)cc1C(=O)O)c1ccccc1Cl	+
O=C(NCc1ccccc1F)c1ccc(N2C(=O)CCS2(=O)=O)cc1	.
O=C(NCc1ccc2c(c1)OCO2)c1ccc(C2Nc3ccccc3S(=O)(=O)N2)cc1 (stereo not drawn)	.
CCOc1ccccc1-c1noc(CSc2nc3c(-c4ccccc4)c[nH]c3c(=O)[nH]2)n1	.
COc1cc(OC)cc(-n2nnc(-c3nsc(Nc4ccc(OC)c(OC)c4)n3)c2C)c1	.
CC(C)(C)c1ccccc1OC(=O)CSc1nc(-c2ccccc2)nc2cc(=O)[nH]n12	.
CCC(=O)N1CCCC1C(=O)N1CCCN(C)CC1 (stereo not drawn)	+
CCOC(=O)Cn1c2ccc(Br)cc2c2nc3ccccc3nc21	.
Cc1c(C(=O)NC2CCCc3ccccc32)oc2ccc(S(=O)(=O)N3CCC(C)CC3)cc12 (stereo not drawn)	.
CC(=O)Nc1ccc(-c2cc(C(=O)NC3CC3)c3ccccc3n2)cc1	.
CNC(=O)N1CCc2cc(S(=O)(=O)N3CCc4ccccc43)ccc21	.
Cc1cc(N2CCC(C)CC2)nc2ccc(NC(=O)CCC(=O)N3CCCCC3C)cc12 (stereo not drawn)	.
OCCOCCNCc1ccc(-c2ccc(Cl)cc2)o1	.
CCCCN(Cc1nc2nc(C)cc(C)n2n1)C(=O)c1ccc(F)cc1	.
O=C(c1csc(S(=O)(=O)Nc2cccnc2)c1)N1CCCC1	.
O=C(NCc1ccnc(N2CCSCC2)c1)Nc1ccc(F)cc1F	.
COc1ccc(NC(=O)Cn2c(=O)n(-c3cccc(C)c3)c(=O)c3c2c2cc(C)ccc2n3C)c(OC)c1	.
CCOc1ccc(NC(=O)C(C)Sc2nc3c(c(=O)[nH]2)CCCC3)cc1 (stereo not drawn)	.
CC/C=C\C/C=C\C/C=C\CCCCCCCCCCCC(=O)O	+
SMILES	Choline anaer gr
CC(C)(C)c1csc(-c2csc(S(=O)(=O)Nc3ccc(F)c(Cl)c3)c2)n1	.
c1nc2c(c(N3CCC(N4CCCCC4)CC3)n1)CCC2	+
CCCCN(C)c1ccc(NC(=O)c2ccccc2Cl)c(C(=O)O)c1	+
O=C(Nc1cnn(-c2ncc(N3CCSCC3)cn2)c1)C1CCOC1 (stereo not drawn)	.
O=C(C1CC1)N1Cc2c(sc3c2CCCC3)-n2cccc2C1c1ccccc1 (stereo not drawn)	.
CCC(=O)Nc1cc(F)c2[nH]c(=O)ccc2c1	.
COc1ccc(CCNC(=O)c2n[nH]nc2Nc2ccc(C)cc2)cc1OC	.
Cc1cn2c(S(=O)(=O)NC3CCCCCC3)c(C(C)C)nc2s1	.
O=C(CN1c2ccc(F)cc2-c2ccccc2S1(=O)=O)NCCSC1CCCCC1	.
